Records with an inconclusive call do not appear. A number with no mark means an inactive call. Calls of active or inactive are those of the source. Calls follow the shape of the full dose curve.

A short description of this test: VSV-G qHTS counterscreen for inhibitors of MERS-S pseudo-typed particle cell entry. Particulars: VSV-G pseudotyped particle cell entry, luciferase counterscreen; series mostly up to 57.1 µM; activity, negative = inhibition: at the top concentration. In general terms: In qHTS, concentration-response curves come from the screen itself.
For `CC[C@@H]([C@H](C)O)n1ncn(-c2ccc(N3CCN(c4ccc(OC[C@@H]5CO[C@@](Cn6cncn6)(c6ccc(F)cc6F)C5)cc4)CC3)cc2)c1=O`, the Potency was 6.81 µM (active). Take `CC(C)OC(=O)OCOP(=O)(CO[C@H](C)Cn1cnc2c(N)ncnc21)OCOC(=O)OC(C)C`: the Potency is 0.0192 µM (active). As for `COc1ccc(Cc2nccc3cc(OC)c(OC)cc23)cc1OC`, the Potency is 3.04 µM (active). Same read-out and setting: the result for `CC[C@@]1(O)C(=O)OCc2c1cc1n(c2=O)Cc2c-1nc1ccccc1c2/C=N/OC(C)(C)C` reads 0.0108 µM (active); that for `Nc1nc(Cl)nc2c1ncn2C1CC(O)C(CO)O1` (configuration not stated), 9.61 µM (active). With `CC[C@H](C)C(=O)O[C@H]1C[C@@H](C)C=C2C=C[C@H](C)[C@H](CC[C@@H]3C[C@@H](O)CC(=O)O3)[C@H]21`, the “activity, negative = inhibition” value is -2.55%. Regarding `C[C@H]1[C@H](OC(=O)CCC(=O)O)O[C@@H]2O[C@@]3(C)CC[C@H]4[C@H](C)CC[C@@H]1[C@@]24OO3`, the Potency was 0.681 µM (active).

For the molecule `CCCCCCCCCCCCOCCOCCOCCOCCOCCOCCOCCOCCOCCO`, the Potency is 5.41 µM (active). Same read-out and setting: the result for `C[C@@H]1CCO[C@H]2Cn3cc(C(=O)NCc4ccc(F)cc4F)c(=O)c(O)c3C(=O)N12` reads 0.0015 µM (active). Regarding `COc1ccc2cc1Oc1ccc(cc1)C[C@H]1c3c(cc4c(c3Oc3cc5c(cc3OC)CCN(C)[C@@H]5C2)OCO4)CCN1C`, the Potency is 21.5 µM (active).

For the molecule `O=C1CCc2ccc(OCCCCN3CCN(c4cccc(Cl)c4Cl)CC3)cc2N1`, the Potency is 13.6 µM (active). On the same count and under the same terms, to `CO[C@@]12[C@H](COC(N)=O)C3=C(C(=O)C(C)=C(N)C3=O)N1C[C@@H]1N[C@@H]12` belongs 0.857 µM (active). `COc1ccc2cc3[n+](cc2c1OC)CCc1cc2c(cc1-3)OCO2`: the Potency was 8.57 µM (active). On the same count and under the same terms, the result for `CC[C@@]1(O)C(=O)OCc2c1cc1n(c2=O)Cc2cc3c(CN(C)C)c(O)ccc3nc2-1` reads 0.0857 µM (active). For `Oc1c(Cl)cc(Cl)c(Cl)c1Cc1c(O)c(Cl)cc(Cl)c1Cl`, the Potency is 1.08 µM (active). With `C/C=C(/C)C(=O)O[C@H]1C(C)=CC23C(=O)C(C=C(CO)[C@@H](O)[C@]12O)[C@H]1[C@@H](C[C@H]3C)C1(C)C` (some centres not stated), the “activity, negative = inhibition” value is -11.4%.

Turning to `CC(CN(C)C)CN1c2ccccc2CCc2ccccc21` (configuration not stated), the “activity, negative = inhibition” value was -15%. `C=CC(=O)Nc1cc(Nc2nccc(-c3cn(C)c4ccccc34)n2)c(OC)cc1N(C)CCN(C)C`: the Potency is 30.4 µM (active).

`COc1cc(NS(C)(=O)=O)ccc1Nc1c2ccccc2nc2ccccc12`: the Potency was 0.764 µM (active). Take `CC(C)C[C@H](NC(=O)[C@H](CCc1ccccc1)NC(=O)CN1CCOCC1)C(=O)N[C@@H](Cc1ccccc1)C(=O)N[C@@H](CC(C)C)C(=O)[C@@]1(C)CO1`: the Potency is 0.192 µM (active). On to `CC(=O)N1CCN(c2ccc(OC[C@H]3CO[C@](Cn4ccnc4)(c4ccc(Cl)cc4Cl)O3)cc2)CC1`, for which the Potency was 7.64 µM (active).

For the molecule `CCCCCCCCCCCC[n+]1ccc2ccccc2c1`, the Potency is 1.52 µM (active).

`C[C@]12CC[C@H](O)C[C@H]1CCC1C2CC[C@]2(C)[C@@H](c3ccc(=O)oc3)C[C@H]3O[C@]132` (some centres not stated): the Potency is 4.82 µM (active).

As for `COC(=O)C[C@](O)(CCCC(C)(C)O)C(=O)O[C@@H]1C(OC)=C[C@]23CCCN2CCc2cc4c(cc2[C@H]13)OCO4`, the Potency was 0.482 µM (active). The same measure, in the same setting: to `Cc1nn(C)c2c1C(c1ccccc1F)=NCC(=O)N2C` belongs 6.07 µM (active).

On to `CCc1c2c(nc3ccc(OC(=O)N4CCC(N5CCCCC5)CC4)cc13)-c1cc3c(c(=O)n1C2)COC(=O)[C@]3(O)CC`, for which the Potency is 10.8 µM (active).

Take `O=C(O)c1cc(O)c2c(c1)[C@H]([C@H]1c3cc(C(=O)O)cc(O)c3C(=O)c3c(O[C@@H]4O[C@H](CO)[C@@H](O)[C@H](O)[C@H]4O)cccc31)c1cccc(O[C@@H]3O[C@H](CO)[C@@H](O)[C@H](O)[C@H]3O)c1C2=O`: the Potency was 7.44 µM (active).

(Values after PubChem BioAssay AID1494156 (National Center for Advancing Translational Sciences (NCATS), 2020).)
